Bioassay records from PubChem BioAssay.
LDHA inh: inhibitors of human lactate dehydrogenase A. P00338. purified LDHA, NADH/diaphorase-resazurin fluorescence; stronger effect = lower value. activity change, % (values are at about 110 or 230 µM). 480,000 tested, 0.15% active; in the data active means activity change below about -30%; inconclusive means mostly about -25% to -30%;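 further: plate controls were DMSO wells for no effect and wells without enzyme for full effect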
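LDH5 2 nM; NADH 0.06 mM, pyruvate 0.2 mM; 200 mM Tris pH 7.4, EDTA, Tween-20; 5 min RT. Detection: diaphorase 0.133 mg/mL + resazurin 37 µM, fluorescence ex540/em590 at 0 and 20 min; normalized to enzyme-free and DMSO wells.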
Vif-APOBEC3G blk: inhibitors of Vif-APOBEC3G interaction. HeLa A3G-eYFP + Vif (tagged APOBEC3G with the HIV-1 protein that degrades it), YFP fluorescence, overnight. Potency, µM (series often up to 46.1 µM), inactives show top-dose activity, negative = active, actives largely listed as inhibitors. 410,000 tested, 0.076% active. Q9HC16. AID 602310; further: potency means the concentration at half of the fitted maximal effect; on the % scale 0 is the no-effect control and ±100 the full control effect; nearly all actives have a fitted effect of over 60% in size
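HeLa cells stably expressing Vif and C-terminally eYFP-tagged A3G, seeded overnight at 37 deg C, then exposed to compound by pintool overnight at 37 deg C. Rise in yellow fluorescence (Ex 488/Em 500-530, Acumen) marks blocked Vif-driven A3G degradation.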
PTHR1 ag: PTHR1 (human) receptor agonism. 410,000 tested, 0.075% active. Q03431. HEK293 GP2 PTHR1 cells, GloSensor cAMP luminescence, 1 h. Potency, µM (highest dose often 115 µM), for the others: top-dose activation, most hits filed as activators; further: potency means the concentration at half of the fitted maximal effect; nearly all actives have a fitted effect of over 55% in size
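HEK-293-derived GP2 cells expressing PTHR1 and a GloSensor cAMP reporter, 3,000/well, plated overnight, given luciferin plus IBMX (each 0.5 mM as added) for 1 h at 37 °C, then compound for 1 h at 37 °C. Luminescence was read after 15 min at room temperature.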
PINK1 modulator: PINK1 expression modulation; Potency, µM (series often up to 76.6 µM), without a hit: top-dose activation (PINK1 increase), most hits filed as activators; 410,000 tested, 0.2% active; PINK1 immunofluorescence, high-content cytometry, 24 h; active means well fitted activation curve with a large enough effect; inconclusive means small, poorly fitted or top-dose-only effect; cell line not stated here; further: potency means the concentration at half of the fitted maximal effect; % of control where 0% means no effect; nearly all actives have a fitted effect of over 65% in size
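PINK1 protein, normally rapidly degraded, was detected by immunofluorescence after 24 hour compound treatment of a stable cell line. Titration data (5 concentrations) came from laser-scanning cytometry, with CCCP-treated wells as controls.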
Vif-APOBEC3F blk: Vif-A3F binding inhibition | 390,000 tested, 0.2% active | Potency, µM (doses to about 46.1 µM), for the others: at the top dose activity, negative = active | HeLa A3F-eYFP + Vif (tagged APOBEC3F with the HIV-1 protein that degrades it), YFP fluorescence increase; further: potency means the concentration at half of the fitted maximal effect; % of control where 0% means no effect; nearly all actives have a fitted effect of over 65% in size
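Fluorescence increase (Ex 488/Em 500-530) after overnight compound treatment at 37 deg C flags inhibition of Vif-driven A3F-eYFP loss in stable HeLa A3F-eYFP/Vif cells seeded overnight beforehand.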
mIDH1 inhibitor: human IDH1 R132H inhibition; IDH1-R132H enzyme, NADPH consumption, diaphorase/resazurin fluorescence; Potency, µM (top dose mostly 76.6 µM), without a hit: at the top dose activity change, negative = inhibition, actives largely listed as inhibitors; 390,000 tested, 0.093% active; AID 602179; further: potency means the concentration at half of the fitted maximal effect; on the % scale 0 is the no-effect control and ±100 the full control effect; nearly all actives have a fitted effect of over 65% in size
Target sequence (O75874 whole entry R132H, stated change not applied): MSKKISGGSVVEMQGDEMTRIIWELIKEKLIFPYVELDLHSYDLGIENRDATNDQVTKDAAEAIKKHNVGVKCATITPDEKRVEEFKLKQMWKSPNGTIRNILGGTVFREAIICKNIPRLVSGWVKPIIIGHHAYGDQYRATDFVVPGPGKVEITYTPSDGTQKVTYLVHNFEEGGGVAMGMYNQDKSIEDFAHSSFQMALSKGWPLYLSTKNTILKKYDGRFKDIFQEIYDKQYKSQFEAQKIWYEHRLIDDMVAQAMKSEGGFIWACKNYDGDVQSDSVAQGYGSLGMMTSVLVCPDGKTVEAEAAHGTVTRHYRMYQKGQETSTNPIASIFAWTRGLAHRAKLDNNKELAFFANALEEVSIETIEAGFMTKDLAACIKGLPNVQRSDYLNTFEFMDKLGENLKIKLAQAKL
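IDH1-R132H (0.5 ug/mL) preincubated 30 min with compound, then NADPH (0.016 mM) and alpha-KG (2 mM) added; 80 min at RT, pH 7.5. Remaining NADPH coupled via diaphorase/resazurin to fluorescence (540/590 nm); concentration-response curves normalized to no-enzyme control.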
Active calls of the source: *; i = inactive; ? = inconclusive; . = no result shown; [ ] = another dose, or the depositor's remark. This is a sample that favours compounds with a hit; in the whole collection about 0.59% have one here. Unless noted, the call rests on the fitted dose curve; in most records, active means well fitted curve in the direction sought with a large enough effect; inconclusive means small, poorly fitted or top-dose-only effect, or another doubt; inactive means no such curve, though single readings can be large; an effect the other way counts as inactive or inconclusive.

SMILES	LDHA inh	Vif-APOBEC3G blk	PTHR1 ag	PINK1 modulator	Vif-APOBEC3F blk	mIDH1 inhibitor
N#CC1=C(N)C(C#N)(C#N)[C@H](c2cccnc2)[C@H]2CN(C(=O)OCc3ccccc3)CC=C12	-8	?	-88%	1%	?	-2%
CN1C(=O)C2(CC(=O)Nc3c2cnn3Cc2ccccc2Cl)c2cccc(Cl)c21 (stereo not drawn)	3	.	.	.	.	.
Cc1ccc(S(=O)(=O)Nc2ccc(S(=O)(=O)Nc3ccccc3)cc2[N+](=O)[O-])cc1	-6	.	.	.	.	.
CC(C)NC(=O)Cn1c(=O)n(-c2ccccc2)c(=O)c2sccc21	-41*	.	.	.	.	.
COc1ccc(N=Cc2oc3ccc4ccccc4c3c2O)cc1	-4	8.9µM*	-4%	0%	7.9µM*	6%
Cc1ccn2cc(C(=O)N3CCN(c4cccc(Cl)c4)CC3)nc2c1	13	.	.	.	.	.
COc1ccc(C)cc1Nc1n[n+](-c2ccccc2)c(-c2ccc(N(C)C)cc2)s1	3	?	-54%	?	?	?
Cc1cc(C)n(C(=O)/C(C#N)=N/Nc2cc(Cl)cc(Cl)c2)n1	-2	1%	-39%	25µM*	-5%	-5%
CN(C)c1ccc(/C=C/c2nc3ccccc3c(=O)[nH]2)cc1	-3	-4%	i	21%	10µM*	-6%
O=C(NC1CCCCCCC1)c1cc2cccc([N+](=O)[O-])c2[nH]1	-4	.	.	.	.	.
OC(CN1CCOCC1)c1ccccc1 (stereo not drawn)	.	-1%	.	.	.	.
CC(C)Cc1nc(OCC(N)=O)c(C#N)c2c1CCCC2	6	.	.	.	.	.
CCN(CC(=O)Nc1ccc(NC(C)=O)cc1)CC(=O)Nc1ccc(Cl)c(Cl)c1	-45*	2%	-7%	3%	-5%	11%
CCCc1cc(=O)oc2cc(OCC(=O)Nc3ccc(S(N)(=O)=O)cc3)ccc12	-37*	2%	i	1%	-9%	1%
CCN1CCN(CCOc2cccc(Cl)c2Cl)CC1	-36*	0%	i	-3%	3%	5%
CCOc1ccccc1-c1cc(C(=O)OC)c2ccccc2n1	8	.	.	.	.	.
O=c1[nH]c(/C=C/c2cccc3ccccc23)nc2ccccc12	-10	?	11%	25%	13µM*	4%
CCCCCC(=O)N1C[C@@H](n2cc(-c3ccc(F)cc3)nn2)[C@H](O)C[C@@H]1c1ccc(C)cc1	-34*	2%	-93%	?	-14%	-8%
c1ccc(C(NCCNC(c2ccccc2)c2ccccc2)c2ccccc2)cc1	0	5%	i	40µM*	?	4%
N=c1n(CC(=O)c2ccc([N+](=O)[O-])cc2)c2ccccc2n1Cc1ccc(Cl)cc1	0	-5%	-18%	-3%	?	8%
Cc1ccc(C(=O)NNC(=S)NC(C)(C)C)cc1	-1	.	.	.	.	.
Cc1occc1-c1nnc(SCC(=O)Nc2nc(-c3ccccc3)cs2)o1	0	-4%	21%[57.5 µM]	10µM*	-13%	-2%
CC(C)N(C)S(=O)(=O)c1ccc(Cl)c(C(=O)N2CCCC2C(=O)O)c1 (stereo not drawn)	-1	.	.	.	.	.
Cc1ccc(NC(=S)NNC(=O)c2cccc([N+](=O)[O-])c2)cc1Cl	1	-9%	-53%	35µM*	9%	-6%
CCOc1ccccc1Nc1sc(C(=O)c2ccccc2)c(N)c1C(=O)Nc1ccc(F)cc1	-4	-7%	-25%	1%	-1%	-6%
O=c1cc(C(F)(F)F)[nH]c2ccc(OC(F)(F)F)cc12	-9	0%	-29%	35µM*	-2%	19%
